Measured values taken from PubChem BioAssay AID1347150 (National Center for Advancing Translational Sciences (NCATS), 2019).
Results filed as inconclusive are left out. A call without a number means that no potency is given here. Active and inactive are the calls of the source. The call rests on the fitted dose curve; in most records, active means well fitted curve in the direction sought with a large enough effect; inconclusive means small, poorly fitted or top-dose-only effect, or another doubt; inactive means no such curve, though single readings can be large or run the other way. Numbered stars: 1 amine (or outer) side, 2 acyl side, 3 side chain; on linkers, the order of the positions; unused ones are H or OH. Bridge positions count the residues as written; N and C are the ends. Square brackets hold non-standard residues; d marks the D form. Peptide text beside a SMILES is read from it. I, II: the chains in the order shown. ξ: configuration not given here. Actinocin(9to1) = Cc1c2oc3c(C)ccc(C(=O)[*:1])c3nc-2c(C(=O)[*:2])c(N)c1=O; NMeV = CN[C@H](C(=O)O)C(C)C; ξNMeV = CNC(C(=O)O)C(C)C; ξV = CC(C)C(N)C(=O)O; Sar = CNCC(=O)O

test system: Zika virus NS2B-NS3 protease (linked); experiment: Optimization screen NINDS AMC qHTS for Zika virus inhibitors: Linked NS2B-NS3 protease assay; conditions: recombinant linked NS2B-NS3 protease, AMC fluorogenic substrate; series mostly up to 52.5 µM
Excerpt: Avindra Nath, Ph.D., National Institute of Neurological Disorders and Stroke (NINDS), Bethesda, MD
Radhakrishnan Padmanabhan, Ph.D., Georgetown University (GU), Washington D.C.
Zika Virus causes congenital defects, including microcephaly and is associated with Guillain-Barre syndrome, eningoencephalitis and myelitis in infected adult. […] Using a target-based approach, we hope to establish a screening paradigm to uncover novel, cell-active NS2B-NS3 protease (Zika Virus) specific inhibitors from NCATS' collection of small molecules using qHTS.
Four assay panel was created to identify potential Zika Virus inhibitors. Namely, (1) GU unlinked NS2B-NS3 AMC tagged protease qHTS, (2) GU unlinked NS2B-NS3 Rhodamine tagged protease qHTS, (3) NINDS linked NS2B-NS3 AMC tagged protease qHTS, (4) NINDS linked NS2B-NS3 Rhodamine tagged protease qHTS. Active compounds were re-acquired and re-screened to confirm inhibition. Inhibitors were further screened against various confirmatory and counterscreens in dose response format.
Early Translation Branch (ETB)
National Center for Advancing Translational Sciences (NCATS), Rockville, MD
National Institute of Health (NIH), Bethesda, Maryland
For the linked assay, Nath lab (NINDS) provided the purified linked NS2B-NS3 protease which is consists of hydrophilic domain of NS2B linked to the NS3 protease domain by a flexible (-GGGGSGGGG-) linker. Control compound aprotinin is obtained from Thermo Scientific (#78432; Waltham, Massachusetts). NS2B-NS3 AMC substrate (Bz-Nle-Lys-Arg-Arg-AMC; Nle-KRR-AMC) purchased from Bachem (#I-1995; Torrance, CA). Ac-VKTGKR-AMC purchased from Genscript or Bachem, Ac-FAAGKR-AMC purchased from Genscript, Ac-GLVKRR-AMC purchased from Genscript, Ac-LKKR-AMC purchased from Genscript.
NINDS AMC linked NS2B-NS3 protease qHTS protocol:
Briefly, 3 microL of Zika virus linked NS2B-NS3 protease (1 nM for linked final concentration), in assay buffer (10 mM Tris-HCl pH 8.0 with 0.01% Tween 20) was dispensed into a 1,536-well solid-bottom black plate (Greiner Bio One, Monroe, NC). Twenty-three nL of compounds (final concentration range 7.28 nM to 114 microM) or control Aprotinin (final concentration range 3.47 nM to 114 microM) were transferred via Wako Pin-tool (Wako Automation, Richmond, VA). Samples were incubated (room temperature, protected from light) for 15 minutes followed by a 1 microL AMC substrate addition of (final concentration of 10 microM; Km = 18.3 µM). Plates were then read immediately on a ViewLux High-throughput CCD imager (PerkinElmer, Waltham, MA) equipped with standard UV fluorescence optics (340(30) nm excitation, 450(20) nm emission) then incubated (room temperature, protected from light) for 15 minutes (~20% conversion). The change in fluorescence intensity over the 15-minute reaction period was normalized against no-inhibitor and no-enzyme controls and the resulting percent inhibition data were fitted to a 4-parameter Hill equation. Aprotinin was used as the intraplate control.

SMILES	Potency
CCCCC(CC)CN=C(N)NC(N)=NCCCCCCN=C(N)NC(N)=NCC(CC)CCCC (stereo not given)	19.2 µM (active)
CC[C@@H](C)[C@H]1O[C@]2(CC[C@H]1C)C[C@@H]1C[C@@H](CC=C(C)[C@@H](O[C@H]3C[C@H](OC)[C@@H](O[C@H]4C[C@H](OC)[C@@H](O)[C@H](C)O4)[C@H](C)O3)[C@@H](C)C=CC=C3CO[C@@H]4[C@H](O)C(C)=C[C@@H](C(=O)O1)[C@]34O)O2	inactive
O=c1cc(-c2ccccc2)oc2cc(O)c(O)c(O)c12	inactive
O=C1c2c(O)ccc([N+](=O)[O-])c2C(=O)c2c([N+](=O)[O-])ccc(O)c21	44.1 µM (active)
CC(C)N=c1cc2n(-c3ccc(Cl)cc3)c3ccccc3nc-2cc1Nc1ccc(Cl)cc1	inactive
CC1OC(OC2C(O)CC(OC3C(O)CC(OC4CCC5(C)C(CCC6C5CC(O)C5(C)C(C7=CC(=O)OC7)CCC65O)C4)OC3C)OC2C)CC(O)C1O (stereo not given)	inactive
C[C@H]1O[C@@H](O[C@H]2[C@@H](O)C[C@H](O[C@H]3[C@@H](O)C[C@H](O[C@H]4CC[C@]5(C)C6C[C@@H](O)[C@]7(C)[C@@H](C8=CC(=O)OC8)CC[C@]7(O)C6CC[C@@H]5C4)O[C@@H]3C)O[C@@H]2C)C[C@H](O)[C@@H]1O (stereo not given in full)	inactive
CC[C@H](C)[C@H]1O[C@]2(CC[C@@H]1C)C[C@@H]1C[C@@H](C/C=C(\C)[C@@H](O[C@H]3C[C@H](OC)[C@@H](O[C@H]4C[C@H](OC)[C@@H](O)[C@H](C)O4)[C@H](C)O3)[C@@H](C)/C=C/C=C3\CO[C@@H]4[C@H](O)C(C)=C[C@@H](C(=O)O1)[C@]34O)O2	inactive
CO[C@H]1C[C@@H](O[C@@H]2/C(C)=C/C[C@@H]3C[C@@H](C[C@]4(CC[C@H](C)[C@@H](C5CCCCC5)O4)O3)OC(=O)[C@@H]3C=C(C)/C(=N/O)[C@H]4OC/C(=C\C=C\[C@@H]2C)[C@]43O)O[C@@H](C)[C@H]1O	inactive
CC=CCC(C)C(O)C1C(=O)NC(CC)C(=O)N(C)CC(=O)N(C)C(CC(C)C)C(=O)NC(C(C)C)C(=O)N(C)C(CC(C)C)C(=O)NC(C)C(=O)NC(C)C(=O)N(C)C(CC(C)C)C(=O)N(C)C(CC(C)C)C(=O)N(C)C(C(C)C)C(=O)N1C (stereo not given)	inactive
Nc1ccn([C@@H]2O[C@H](CO)[C@@H](O)C2(F)F)c(=O)n1	inactive
C[C@H]1O[C@@H](O[C@H]2CC[C@@]3(C)[C@H](CC[C@@H]4[C@@H]3C[C@@H](O)[C@]3(C)[C@@H](C5=CC(=O)OC5)CC[C@]43O)C2)C[C@H](O)[C@@H]1O[C@H]1C[C@H](O)[C@H](O[C@H]2C[C@H](O)[C@H](O[C@@H]3O[C@H](CO)[C@@H](O)[C@H](O)[C@H]3O)[C@@H](C)O2)[C@@H](C)O1	inactive
Cc1ccccc1CNc1ncnc2c1ncn2C1OC(CO)C(O)C1O (stereo not given)	inactive
Cn1cnc([N+](=O)[O-])c1Sc1ncnc2nc[nH]c12	inactive
O=C(Nc1ccc([N+](=O)[O-])cc1Cl)c1cc(Cl)ccc1O	inactive
COc1c2occc2cc2ccc(=O)oc12	inactive
Nc1ncnc2c1ncn2[C@@H]1O[C@H](CSCC[C@H](N)C(=O)O)[C@@H](O)[C@H]1O	inactive
CCc1nc(N)nc(N)c1-c1ccc(Cl)cc1	inactive
N[C@H](C(=O)O)c1ccc(O)cc1	inactive
CCOc1ccc(C2C(=O)N(C3CCCCC3)CC(=O)N2Cc2ccc(F)cc2)cc1OC (stereo not given)	inactive

SMILES	Potency
Nc1nc(=S)c2[nH]cnc2[nH]1	inactive
O=C1c2cccc3c2[C@@H](CCC3)CN1[C@@H]1CN2CCC1CC2	inactive
CO[C@H]1C[C@H](O[C@@H]2/C(C)=C/C[C@@H]3C[C@@H](C[C@]4(CC[C@H](C)[C@@H](C5CCCCC5)O4)O3)OC(=O)[C@@H]3C=C(C)/C(=N/O)[C@H]4OC/C(=C\C=C\[C@@H]2C)[C@]43O)O[C@@H](C)[C@@H]1O	inactive
Nc1ncnc2c1ncn2[C@@H]1O[C@H](C[C@@H](N)CC[C@H](N)C(=O)O)[C@@H](O)[C@H]1O	inactive
CC[C@@H]1O[C@]2(C=C[C@@H]1C)C[C@H]1C[C@H](CC=C(C)[C@@H](O[C@@H]3C[C@H](OC)[C@H](O[C@@H]4C[C@H](OC)[C@H](O)[C@H](C)O4)[C@H](C)O3)[C@@H](C)C=CC=C3CO[C@@H]4[C@@H](O)C(C)=C[C@@H](C(=O)O1)[C@]34O)O2	inactive
C[C@H]1O[C@@H](O[C@H]2[C@@H](O)C[C@H](O[C@H]3[C@@H](O)C[C@H](O[C@H]4CC[C@@]5(C)[C@H](CC[C@@H]6[C@@H]5C[C@@H](O)[C@]5(C)[C@@H](C7=CC(=O)OC7)CC[C@]65O)C4)O[C@@H]3C)O[C@@H]2C)C[C@H](O)[C@@H]1O	inactive
C[S+](CC[C@H](N)C(=O)O)C[C@H]1O[C@@H](n2cnc3c(N)ncnc32)[C@H](O)[C@H]1O (stereo not given in full)	inactive
CC(C)C[C@H](NC(=O)[C@H](Cc1ccccc1)NC(=O)c1cnccn1)B(O)O	inactive
S=c1nc[nH]c2nc[nH]c12	inactive
Cc1nc(Nc2ncc(C(=O)Nc3c(C)cccc3Cl)s2)cc(N2CCN(CCO)CC2)n1	355 µM (active)
O[C@@H](c1cc(C(F)(F)F)nc2c(C(F)(F)F)cccc12)[C@H]1CCCCN1	inactive
CCCCOc1ccc(C2C(=O)N(C3CCCCC3)CC(=O)N2C2CCCCC2)cc1 (stereo not given)	inactive
Cc1c2oc3c(C)ccc(C(=O)N[C@@H]4C(=O)NC(C(C)C)C(=O)N5CCC[C@H]5C(=O)N(C)CC(=O)N(C)C(C(C)C)C(=O)O[C@@H]4C)c3nc-2c(C(=O)N[C@@H]2C(=O)NC(C(C)C)C(=O)N3CCC[C@H]3C(=O)N(C)CC(=O)N(C)C(C(C)C)C(=O)O[C@@H]2C)c(N)c1=O (stereo not given in full) (I: T[ξV]P[Sar][ξNMeV] / II: T[ξV]P[Sar][ξNMeV]; ester I:1-I:C, II:1-II:C; linker I:N-II:N via Actinocin(9to1))	inactive
CCC(CC)(NC(=O)C(C)C)C(=O)N[C@@H](CCCN=C(N)N)C(=O)NC1(C(=O)NC(c2ccc(F)cc2)c2ccc(F)cc2)CCCC1	inactive
C[C@H](NC(=O)C(=O)Nc1ccccc1C(C)(C)C)C(=O)N[C@@H](CC(=O)O)C(=O)COc1c(F)c(F)cc(F)c1F	inactive
NC(=O)C(=O)O	inactive
COC(=O)Nc1nc2ccc(C(=O)c3ccccc3)cc2[nH]1	inactive
CC(C)(C)CC(C)(C)c1ccc(OCCOCC[N+](C)(C)Cc2ccccc2)cc1	inactive
Cc1c2oc3c(C)ccc(C(=O)N[C@@H]4C(=O)N[C@H](C(C)C)C(=O)N5CCC[C@H]5C(=O)N(C)CC(=O)N(C)[C@@H](C(C)C)C(=O)O[C@@H]4C)c3nc-2c(C(=O)N[C@@H]2C(=O)N[C@H](C(C)C)C(=O)N3CCC[C@H]3C(=O)N(C)CC(=O)N(C)[C@@H](C(C)C)C(=O)O[C@@H]2C)c(N)c1=O (I: T[dV]P[Sar][NMeV] / II: T[dV]P[Sar][NMeV]; ester I:1-I:C, II:1-II:C; linker I:N-II:N via Actinocin(9to1))	inactive
CCOc1ccc(C2C(=O)N(C3CCCCCC3)CC(=O)N2CCc2ccc(Cl)cc2)cc1OC (stereo not given)	inactive
